Screening results from PubChem BioAssay.
Hits are enriched below; roughly 3.5% of the tested compounds scored in any of these assays.
FBW7 activator: FBW7 E3 ligase activators, primary screen, biochemical, AlphaScreen, human. F-box/WD repeat-containing protein 7 (Homo sapiens), Q969H0. AlphaScreen FBW7–phospho-cyclin E peptide binding, activator screen. normalized activity (activation), % at 26.1 µM. AID 1259310, 2017. hit rate 0.13% among 650,000; in the data active = normalized activity above about 1.9%;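 also: purified mutant Fbw7 with reduced substrate affinity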
GPR151 activ: activators of human GPR151, primary screen, cell-based, PathHunter beta-arrestin, luminescence; G-protein coupled receptor 151 (Homo sapiens), Q8TDV0; PathHunter beta-arrestin GPR151 cells; activation, % at 11.2 µM; hit rate 1% among 650,000; in the data active = activation above about 4.9%;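 also: 0% = median of compound wells and 100% = cells with positive control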
Target sequence (Q8TDV0 whole entry, looked up): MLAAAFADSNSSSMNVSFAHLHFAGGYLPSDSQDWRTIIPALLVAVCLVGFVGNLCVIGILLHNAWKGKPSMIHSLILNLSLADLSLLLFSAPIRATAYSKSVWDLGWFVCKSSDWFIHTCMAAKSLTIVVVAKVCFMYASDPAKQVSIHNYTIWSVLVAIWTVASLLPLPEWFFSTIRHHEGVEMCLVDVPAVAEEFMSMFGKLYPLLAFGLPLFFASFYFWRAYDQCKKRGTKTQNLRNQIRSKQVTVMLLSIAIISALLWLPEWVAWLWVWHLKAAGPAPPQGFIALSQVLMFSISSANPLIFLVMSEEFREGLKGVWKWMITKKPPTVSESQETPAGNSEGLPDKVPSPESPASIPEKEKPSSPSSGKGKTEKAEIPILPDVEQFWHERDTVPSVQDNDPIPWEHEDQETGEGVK
TEAD-YAP inh: TEAD-YAP interaction inhibition, primary screen, TEAD-YAP interaction inhibitor project, luminescence, HEK-TIYL cells; TEAD-Gal4/YAP UAS-luciferase luminescence; inhibition, % at 9.12 µM; hit rate 1.4% among 640,000; AID 1259422, 2018; in the data active = inhibition above about 32%;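 also: 0% = median of test compound wells and 100% = reference inhibitor wells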
MITF primary: MITF inhibitors, primary screen, biochemical, AlphaScreen, human. Microphthalmia-associated transcription factor (Homo sapiens), O75030. AlphaScreen MITF homodimerization, bead proximity signal. inhibition, % at 2.6 µM. hit rate 0.91% among 650,000. AID 1259374, 2018; in the data active = inhibition above about 50%;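 also: 0% = vehicle wells with protein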
Numbers without * were called inactive; ! = not active in a repeat.

SMILES	FBW7 activator	GPR151 activ	TEAD-YAP inh	MITF primary
O=c1[nH]c2nc(-c3ccc4c(c3)OCO4)cnc2n1-c1ccccc1	0	1	-6	-4
NN1C(=O)c2cccc3c(C(=O)c4ccccc4)ccc(c23)C1=O	0	0	9	11
CCCNc1nc(N2CCc3ccccc3C2)nc2c1ncn2-c1ccsc1	0	0	-26	22
N#Cc1ccc(-c2ccc(OCC(=O)Nc3ccc4c(c3)OCCO4)cc2)cc1	0	0	10	5
CN1CCN(c2ccc(-c3ccc(C(=O)Nc4ccccc4)s3)cc2)CC1	0	0	-7	4
Cc1ccc(/C=C/C(=O)Nc2ccc3nc4n(c(=O)c3c2)CCCC4)o1	0	1	2	7
NC(=O)c1ccc2c(c1)CC(c1nc3ccc(-c4ccnc(N)n4)cc3[nH]1)CO2 (stereo unspecified)	1	0	1	31
COc1cc(C(=O)NN=C2CCCC2)cc(OC)c1OC	1	2	62*	4
O=C(CC(=O)N/N=C/c1cccc([N+](=O)[O-])c1)N/N=C/c1cccc([N+](=O)[O-])c1	0	0	17	8
CN(C)c1ccc(C(=O)Nc2ccccc2C(N)=O)cc1	0	-5	52*	-18
CC(C)CC(=O)Nc1nnc(S(=O)(=O)N2CCOCC2)s1	0	0	7	8
CCOC(=O)c1cnc2c(Cl)c(Cl)ccc2c1NC1CCCCC1	0	-1	-6	-3
CCN(CC)c1cc(-c2ccccn2)nc(-c2ccccc2)n1	0	-2	6	-9
O=C(Nc1ccc(OC(F)(F)F)cc1)c1ccc(=O)[nH]c1	0	0	33*	-4
CCC(=O)Nc1nc(C)c(-c2csc(Nc3ccc(NC(C)=O)cc3)n2)s1	0	-2	44*	13
COc1ccc2[nH]cc(CCN3C(=O)C4CCCCC4C3=O)c2c1 (stereo unspecified)	1	-1	4	7
O=C(NCc1ccc(Cl)cc1)C(=O)Nc1ccc(F)cc1F	0	-1	-17	3
O=C(Nc1ccc(F)c(Cl)c1)c1ccc2c(=O)n(-c3cccc(C(F)(F)F)c3)c(=S)[nH]c2c1	2	-1	-3	10
CC1(c2csc(Nc3ccccc3Cl)n2)CCC(=O)O1 (stereo unspecified)	0	-2	35*	11
CCOc1cc(C)cc2oc(=O)cc(CC)c12	0	0	4	19
CCOc1ccc(C)cc1S(=O)(=O)Nc1ccc(I)cc1	0	1	42*	-5
CC(Nc1c(-c2ccccc2)c(=O)c1=O)c1ccccc1 (stereo unspecified)	0	-2	40*	0
N#C/C(=C\c1ccco1)C(=O)Nc1ccccc1F	2.1*	-1	-39	22
CCOc1ccc(NC(=O)CNC(=O)c2ccccc2)cc1	0	-1	-25	7
COc1ccc(OC/C(O)=C(\C#N)c2nc3ccccc3[nH]2)cc1	-1	1	0	7
SMILES	FBW7 activator	GPR151 activ	TEAD-YAP inh	MITF primary
COC(=O)c1c(C)oc2cc(C)c(NS(=O)(=O)c3ccc(Br)cc3)cc12	0	0	34*	2
Cn1nnnc1Sc1nc(CN2CCOCC2)nc2scc(-c3cccs3)c12	0	-1	61*	-1
COc1c(C)cc(C(=O)C2CCCN(S(=O)(=O)c3cccs3)C2)cc1C (stereo unspecified)	0	0	52*	-4
CCC1=NN2C(=N)/C(=C/c3cc(Br)c(OCCOc4ccc(C)cc4)c(OC)c3)C(=O)N=C2S1	1	-2	-14	61*
Cc1cc(N2CCCCC2)nc(NCc2ccccc2)n1	0	2	48*	-11
COc1ccccc1C(=O)O/N=C(\N)c1ccccn1	0	-8	38*	1
Cc1cccc(NC(=O)c2sc3nc4c(c(-c5cccs5)c3c2N)CCCCC4)c1	1	2	3	-5
CCN(CC)c1ccc2cc(S(=O)(=O)c3ccc(F)cc3)c(=O)oc2c1	2.1*	-1	-17	-32
CCCCCCCC(=O)NNC(=O)c1ccc(Cl)cc1	0	0	-4	9
CC(=O)c1c(C)[nH]c(C(=O)OCC(=O)Nc2ccc(F)c(Cl)c2)c1C	0	3	35*	-8
CN(C)c1ncc(/C=C2/C(=O)NC(=O)N(Cc3ccco3)C2=O)cn1	0	1	-7	79*
CCOC(=O)c1ccc(-c2ccc(/C=C3/C(=O)NC(=O)N(Cc4ccco4)C3=O)o2)cc1	0	-1	-61	34
CCOc1cccc2c1OC(c1ccc(OC)cc1)N1N=C(c3cccc(OC)c3)CC21 (stereo unspecified)	0	-2	47*	-7
COc1ccc(-n2nc(C(=O)NCC(=O)N3CCCC3)c3ccccc3c2=O)c(OC)c1	0	-1	-2	17
COc1cc(C(NC(=O)CCl)NC(=O)CCl)ccc1OCC(C)C	0	0	21	3
Nc1ccc(NC(=O)c2nc[nH]c2C(=O)O)cc1	-2	0	6	86*
Fc1ccccc1C1=CC(c2ccc(Br)cc2)n2nnnc2N1 (stereo unspecified)	0	0	-3	0
COC(=O)C[C@](O)(CCCC(C)(C)O)C(=O)O[C@@H]1C(OC)=C[C@]23CCCN2CCc2cc4c(cc2[C@H]13)OCO4	1	-1	99*	3
COc1ccc(O)c(/C=N/N=C2/NC(=O)C(C)S2)c1 (stereo unspecified)	0	-8	68*	-7
COc1ccc(NC(=O)c2cccc3ccccc23)cc1	0	-1	-4	-3
CNC(=O)c1ccccc1Nc1cc(Nc2ccc3c(c2)CC(=O)N3)ncc1C(F)(F)F	0	0	51*	16
Cc1nc2cc(-c3ccccc3)nn2c(C)c1CCC(=O)O	0	-5	51*	6
CC(=O)NS(=O)(=O)c1ccc(NC(=O)c2c(-c3ccccc3Cl)noc2C)cc1	1.9*	1	-10	13
CCCn1c(-c2ccc(F)cc2)cn2c3c(=O)n(C)c(=O)n(C)c3nc12	0	1	24	2
Cn1c(=O)c(=O)n(C)c2cc(S(=O)(=O)N3CCc4ccccc43)ccc21	0	0	-3	14
SMILES	FBW7 activator	GPR151 activ	TEAD-YAP inh	MITF primary
Cc1cc(C)c2nc(SCC(=O)N3CC(=O)Nc4ccccc43)c(C#N)cc2c1	0	1	54*	-2
O=C(Nc1onc2c1CCCC2)c1ccc2c(c1)OCCO2	0	-9	91*	-6
CC1CN(c2nc3c(c(=O)[nH]2)CCN(Cc2ccccn2)C3)CC(C)O1 (stereo unspecified)	0	1	-12	-3
COc1ccc(CN2CCN(C3CCN(Cc4ccccc4)CC3)CC2)c(OC)c1	1	0	7	38
CC(C)(C)c1ccc(C(=O)Nc2nnc(-c3ccccc3F)s2)cc1	0	1	-2	0
CC(C)(C)c1ccc(C(=O)Nc2sccc2C(N)=O)cc1	0	-6	69*	-4
CCCCC(=O)Nc1sc2c(c1C(N)=O)CCN(C(=O)OCC)C2	0	-1	50*	7
